Unmarked numbers belong to inactive results. Calls of active or inactive are those of the source. No stated cut-off is given here; in the data, active means inhibition above about 25%; inactive means the rest.

This test in a line: repression of VP16-driven luciferase reporter – cell-based, luminescence, high throughput, counter-screen for SRC1 inhibitor project (AID 588824). The conditions noted are these: cell-based VP16 transactivation luciferase luminescence; at 3.6 µM; hits give high values. (In general: A reporter such as luciferase makes a cellular process visible.)
For the compound `NC(=O)c1sc2nc3c(c(-c4ccco4)c2c1N)CCC3`, the inhibition was 33.1% (active).

`COc1ccc2c(c1OC)C(=O)N1c3ccccc3C(=O)N(c3ccccc3)C21` (stereo not given): the inhibition was 2.1%. `CCOc1ccc(-n2c(C)c(C(C)=O)c3cc(O)ccc32)cc1`: the inhibition is 48.2% (active). `CC[n+]1ccccc1/C=C/c1ccc(N(C)C)cc1`: the inhibition was 40.1% (active).

As for `CC1CCN(c2nc3ccc(C(=O)O)cc3s2)CC1`, the inhibition is -1.81%. With `O=C(C1CCC(CNS(=O)(=O)c2cccs2)CC1)N1CCN(c2ccc(Cl)cc2)CC1` (stereo not given), the inhibition is 34.6% (active). As to `Cc1c2ccncc2cc2c1[nH]c1ccccc12`, the inhibition was 19.9%. On to `CC1CCN(Cc2c(C(=O)N/N=C/c3cc(Br)ccc3O)nnn2-c2nonc2N)CC1`, for which the inhibition is 81.9% (active). In the case of `COc1ccc(-c2cn[nH]c2-c2ccc(OC)cc2)cc1`, the inhibition was 33.8% (active). Under `Cc1cc(/C=C2/C(=O)NN(c3ccccc3)C2=O)c(C)n1-c1ccc(O)cc1` stands -74.4%; under `O=C(N/N=C/c1cc(Cl)ccc1O)C(=O)Nc1ccccc1OC(F)(F)C(F)F`, 44.3% (active); under `CN(C)CC(C(=O)c1ccccc1)c1ccccc1` (stereo not given), 41.8% (active). For the compound `Nc1nccc(-c2ccc(-n3cnc4ccccc43)cc2)n1`, the inhibition was 26.3% (active).

`Cc1nc2ccc(NC(=O)c3ccc(Cl)c(S(=O)(=O)N(C)c4ccccc4)c3)cc2s1`: the inhibition was 33.7% (active). The value for `CC(=O)NC(C)c1cc(Cl)c2cccnc2c1O` (stereo not given) was 2.16%. Regarding `COc1ccc(-c2csc(NC(=O)C3CCN(c4ncnc5sc(C)c(C)c45)CC3)n2)cc1OC`, the inhibition is 52.6% (active). As to `O=C(N/N=C(\c1ccccc1)c1ccccn1)c1ccccc1Cl`, the inhibition was 12.4%.

In the case of `Nc1nc(=O)n(C2CC(O)C(CO)O2)cc1F` (stereo not given), the inhibition was 40.9% (active).

With `Nc1ncnc(NCc2ccccc2)c1[N+](=O)[O-]`, the inhibition was 42.4% (active).

In the case of `COc1ccc(C(C(=O)NC2CCCCC2)N(C(=O)CCl)c2ccc(C)cc2)cc1` (stereo not given), the inhibition is 49.2% (active).

With `O=C(C=P(c1ccccc1)(c1ccccc1)c1ccccc1)c1ccccc1-c1ccccc1C(=O)C=P(c1ccccc1)(c1ccccc1)c1ccccc1`, the inhibition is 82.8% (active).

In the case of `O=C(CCSc1nc2ccccc2s1)N/N=C/c1c(O)ccc2ccccc12`, the inhibition is 32% (active). As to `CC(C)Cn1c(N)c(C(=O)CSc2ccc3c(c2)OCCO3)c(=O)n(C)c1=O`, the inhibition was 51.9% (active). For the compound `COc1ccc(-n2cc(-c3ccccc3)[n+]3c2CCCCC3)cc1`, the inhibition is 27.7% (active). For `COc1cccc2c1C(=N)c1c(O)c3c(c(O)c1C2=O)CC(O)(C(C)=O)CC3OC1CC(N)C(O)C(C)O1` (stereo not given), the inhibition is -29.4%. The value for `Cn1c(C(=O)O)c(CC(=O)Nc2ccc3c(c2)OCCO3)c2ccccc21` was -7.4%; that for `Cc1cc(C)c2nc3nc(C)c(C)cc3c(N)c2c1` was 48% (active); that for `CCOc1cc(/C=C2\CN(C)C/C(=C\c3ccc(O)c(OCC)c3)C2=O)ccc1O` was 75.6% (active). For the compound `CC1(C)CCSC(/C=C/c2ccccc2)=N1`, the inhibition is 39.8% (active). On to `Cc1cc(=O)[nH]c(Nc2cccc(Br)c2)n1`, for which the inhibition was 24.4%. For the compound `CC(=O)NS(=O)(=O)c1ccc(NC(=O)/C=C/c2cn(-c3ccccc3)nc2-c2ccccc2)cc1`, the inhibition is -3.92%. On to `Cn1c(CC(=O)Nc2ccc(Cl)c(Cl)c2)nnc1SCC(=O)N1CCN(c2ccccc2)CC1`, for which the inhibition is 9.79%.

`O=C(N/N=C/c1ccccc1O)/C(=C/c1ccccc1)CCO`: the inhibition is 19.2%. Turning to `COc1ccc(-c2c[n+]3c(n2-c2ccccc2)SCC3)cc1`, the inhibition is 21%. Consider `Oc1ccc(-c2n[nH]c(=S)n2-c2ccc3c(c2)OCCO3)c(O)c1`, for which the inhibition is 43.7% (active). Take `COCC(C)n1c(C)cc(C(=O)COC(=O)c2cc(=O)[nH]c3ccccc23)c1C` (stereo not given): the inhibition was -32.1%. Consider `NC(=O)N=Nc1c2[nH]c3ccccc3nc-2c2ccccc12`, for which the inhibition is 48.8% (active). In the case of `O=C(/C=C/c1ccc(OCCCF)cc1)Nc1ccnc(-c2cccnc2)n1`, the inhibition was 15.8%. For `O=C(c1ccncc1)N(Cc1cc2ccccc2[nH]c1=O)C1CCCCC1`, the inhibition is 23.1%. `O=C1C(F)=CC(COC(c2ccccc2)(c2ccccc2)c2ccccc2)OC1n1cc(F)c(=O)[nH]c1=O` (stereo not given): the inhibition is 62.1% (active).

As usually defined, the inhibition is the drop in the measured response relative to a control, in per cent.

(Values after PubChem BioAssay.)
